# Results taken from PubChem BioAssay (EPA / NIEHS).
# Calls of active or inactive are those of the source. Rule for the calls: active = hit-call score of the fitted dose curve at least 0.9, where 1 is the maximum; inactive = score below 0.9.
# How the values were obtained:
# Conditions in all cases: mRNA level, 48 h; actives raise or lower the signal
# [1] = read-out: Lipoprotein lipase (LPL), LPL (gene 4023); assay: LTEA_HepaRG_LPL: Life Technologies and Expression Analysis (LTEA) Assay for Lipoprotein lipase (LPL) using HepaRG (AID 2283515)
# Method in brief: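 Read-out is LPL transcript level by qRT-PCR, normalized to three housekeeping genes and fitted bidirectionally against the DMSO control. Human HepaRG cells received chemicals for 48 h at up to 100 uM.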
# [2] = read-out: MicroRNA 122 (MIR122), gene 406906; assay: LTEA_HepaRG_MIR122: Life Technologies and Expression Analysis (LTEA) Assay for MicroRNA 122 (MIR122) using HepaRG (AID 2283516); note: the transcript read is the microRNA miR-122
# Method in brief: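 HepaRG, 48 h exposure, 8-pt half-log from 100 uM, 0.5% DMSO; TaqMan qRT-PCR; bidirectional fit vs DMSO.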
# [3] = read-out: matrix metalloproteinase-10 (MMP10), MMP10 (gene 4319); assay: LTEA_HepaRG_MMP10: Life Technologies and Expression Analysis (LTEA) Assay for matrix metalloproteinase-10 (MMP10) using HepaRG (AID 2283517)
# Method in brief: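 Gain or loss of MMP10 mRNA is fitted relative to the 0.5% DMSO vehicle. The human hepatic line HepaRG receives a 48-hour serum-free exposure, in duplicate, with a maximum concentration of 100 uM.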
# [4] = read-out: MYC, MYC (gene 4609); assay: LTEA_HepaRG_MYC: Life Technologies and Expression Analysis (LTEA) Assay for MYC using HepaRG (AID 2283518)
# Method in brief: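 MYC transcript changes, up or down relative to 0.5% DMSO, from TaqMan qRT-PCR normalized to three housekeeping genes. Human HepaRG cultures received chemicals for 48 h at eight half-log concentrations up to 100 uM, in duplicate.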
# [5] = read-out: matrix metalloproteinase-3 (MMP3), MMP3 (gene 4314); assay: LTEA_HepaRG_MMP3: Life Technologies and Expression Analysis (LTEA) Assay for matrix metalloproteinase-3 (MMP3) using HepaRG (AID 2283519)
# Method in brief: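 HepaRG, human; 48 h dosing, 8 conc. (max 100 uM, half-log), duplicate, 0.5% DMSO. Readout: MMP3 transcript by Fluidigm TaqMan qRT-PCR, ACTB/GAPDH/POLR2A-normalised. Gain or loss fitted vs DMSO.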
# [6] = read-out: Paternally Expressed 10 (PEG10), PEG10 (gene 23089); assay: LTEA_HepaRG_PEG10: Life Technologies and Expression Analysis (LTEA) Assay for Paternally Expressed 10 (PEG10) using HepaRG (AID 2283520)
# Method in brief: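 Chemicals tested on HepaRG cells for 48 h, highest concentration 100 uM. PEG10 expression assessed by qRT-PCR relative to DMSO control.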
# [7] = read-out: Phosphatase and tensin (PTEN), PTEN (gene 5728); assay: LTEA_HepaRG_PTEN: Life Technologies and Expression Analysis (LTEA) Assay for Phosphatase and tensin (PTEN) using HepaRG (AID 2283523)
# Method in brief: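 Read-out is PTEN transcript level by multiplexed TaqMan qRT-PCR after 48 h chemical treatment of human HepaRG cultures in serum-free induction medium. Concentrations spanned 100 uM downward in half-log steps, 0.5% DMSO throughout; activity fitted in both directions against vehicle.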
# [8] = read-out: solute carrier (SLC22A1), SLC22A1 (gene 6580); assay: LTEA_HepaRG_SLC22A1: Life Technologies and Expression Analysis (LTEA) Assay for solute carrier (SLC22A1) using HepaRG (AID 2283524)
# Method in brief: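 HepaRG (human liver line), 48 h dosing in serum-free induction medium; 8 conc., half-log down from 100 uM, 0.5% DMSO vehicle, duplicates. Endpoint: SLC22A1 mRNA, qRT-PCR, housekeeping-normalized; gain/loss fit vs DMSO.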
# [9] = read-out: Pyruvate Dehydrogenase Kinase 4 (PDK4), PDK4 (gene 5166); assay: LTEA_HepaRG_PDK4: Life Technologies and Expression Analysis (LTEA) Assay for Pyruvate Dehydrogenase Kinase 4 (PDK4) using HepaRG (AID 2283525)
# Method in brief: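 In this multiplexed human HepaRG expression assay, cells are treated 48 h with test chemicals across an eight-point range starting at 100 uM. PDK4 mRNA changes, normalized to ACTB/GAPDH/POLR2A, are fitted in both directions relative to vehicle.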
# [10] = read-out: NAD(P)H dehydrogenase [quinone] 1 (NQO1), NQO1 (gene 1728); assay: LTEA_HepaRG_NQO1: Life Technologies and Expression Analysis (LTEA) Assay for NAD(P)H dehydrogenase [quinone] 1 (NQO1) using HepaRG (AID 2283526)
# Method in brief: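 Human HepaRG hepatic cells received chemicals for 48 h in serum-free induction medium with 0.5% DMSO, up to 100 uM. Expression was assessed by TaqMan qRT-PCR against housekeeping controls and fitted bidirectionally against DMSO.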
# [11] = read-out: Nuclear factor erythroid 2-related factor 2 (Homo sapiens) (UniProt Q16236); assay: LTEA_HepaRG_NFE2L2: Life Technologies and Expression Analysis (LTEA) Assay for Nuclear factor erythroid 2-related factor 2 (NFE2L2) Transcription Factor using HepaRG (AID 2283527);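 for outcome: TaqMan qRT-PCR transcript level normalised to ACTB GAPDH and POLR2A housekeeping genes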
# Method in brief: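 Transcript level of NFE2L2 is the read-out, measured by microfluidic TaqMan qRT-PCR and normalized to three housekeeping genes. Human HepaRG cultures received test chemical for 48 h at up to 100 uM in half-log steps. Gain or loss of signal is fitted relative to 0.5% DMSO.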
# [12] = read-out: succinate dehydrogenase complex iron sulfur subunit B (SDHB), SDHB (gene 6390); assay: LTEA_HepaRG_SDHB: Life Technologies and Expression Analysis (LTEA) Assay for succinate dehydrogenase complex iron sulfur subunit B (SDHB) using HepaRG (AID 2283528)
# Method in brief: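 HepaRG cells (~100,000/well, plated 48 h) exposed in duplicate for 48 h in serum-free induction medium to 8-point half-log series from 100 uM in 0.5% DMSO; mRNA by qRT-PCR normalised to ACTB, GAPDH, POLR2A; bidirectional fit versus DMSO.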
# [13] = read-out: Signal transducer and activator of transcription 3 (Homo sapiens) (UniProt P40763); assay: LTEA_HepaRG_STAT3: Life Technologies and Expression Analysis (LTEA) Assay for Signal transducer and activator of transcription (STAT3) using HepaRG (AID 2283529)
# Method in brief: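 Read-out is STAT3 mRNA level by qRT-PCR, normalized to three housekeeping genes, in human HepaRG liver cells treated for 48 h. Concentrations ran from 100 uM downward in half-log steps; curves were fitted for gain or loss relative to 0.5% DMSO.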
# [14] = read-out: solute carrier (SLCO1B1), SLCO1B1 (gene 10599); assay: LTEA_HepaRG_SLCO1B1: Life Technologies and Expression Analysis (LTEA) Assay for solute carrier (SLCO1B1) using HepaRG (AID 2283530)
# Method in brief: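 SLCO1B1 transcript levels were quantified by TaqMan qRT-PCR using three housekeeping genes for normalization. This followed 48 h chemical exposure (100 uM top, half-log, 8 points, 0.5% DMSO) of HepaRG liver cells, with gain or loss fitted relative to DMSO.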
# [15] = read-out: sulfotransferase 2A1 (SULT2A1), SULT2A1 (gene 6822); assay: LTEA_HepaRG_SULT2A1: Life Technologies and Expression Analysis (LTEA) Assay for sulfotransferase 2A1 (SULT2A1) using HepaRG (AID 2283531)
# Method in brief: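 Expression change of SULT2A1, by qRT-PCR with three housekeeping-gene normalization, was scored bidirectionally versus DMSO. Cells: differentiated HepaRG, dosed in duplicate for 48 h across 8 points, highest 100 µM, half-log dilution, 0.5% DMSO.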
# [16] = read-out: Transforming Growth Factor (TGFA), TGFA (gene 7039); assay: LTEA_HepaRG_TGFA: Life Technologies and Expression Analysis (LTEA) Assay for Transforming Growth Factor (TGFA) using HepaRG (AID 2283532)
# Method in brief: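 HepaRG (human liver line), 48 h exposure, 8 conc. half-log down from 100 uM, 0.5% DMSO vehicle, duplicates; serum-free induction medium. TGFA mRNA by TaqMan qRT-PCR, ACTB/GAPDH/POLR2A normalization; gain/loss fit vs DMSO.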
# [17] = read-out: Transforming Growth Factor (TGFB1), TGFB1 (gene 7040); assay: LTEA_HepaRG_TGFB1: Life Technologies and Expression Analysis (LTEA) Assay for Transforming Growth Factor (TGFB1) Transporter using HepaRG (AID 2283533)
# Method in brief: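 TGFB1 transcript measured by qRT-PCR with normalisation to three housekeeping genes (ACTB, GAPDH, POLR2A); human HepaRG line treated in duplicate for 48 hr with an 8-point series topping at 100 uM, 0.5% DMSO vehicle, bidirectionally fitted.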
# [18] = read-out: Tumor necrosis factor receptor 1 (TNFRSF1A), TNFRSF1A (gene 7132); assay: LTEA_HepaRG_TNFRSF1A: Life Technologies and Expression Analysis (LTEA) Assay for Tumor necrosis factor receptor 1 (TNFRSF1A) using HepaRG (AID 2283535)
# Method in brief: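 mRNA measured by qRT-PCR (TaqMan, Fluidigm arrays) against ACTB/GAPDH/POLR2A housekeepers after 48 h chemical exposure of HepaRG cells. Top concentration 100 uM, half-log 8-point series, duplicates; vehicle 0.5% DMSO, both fit directions.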
# Sequence of Signal transducer and activator of transcription 3 (Homo sapiens) (P40763 whole entry, looked up): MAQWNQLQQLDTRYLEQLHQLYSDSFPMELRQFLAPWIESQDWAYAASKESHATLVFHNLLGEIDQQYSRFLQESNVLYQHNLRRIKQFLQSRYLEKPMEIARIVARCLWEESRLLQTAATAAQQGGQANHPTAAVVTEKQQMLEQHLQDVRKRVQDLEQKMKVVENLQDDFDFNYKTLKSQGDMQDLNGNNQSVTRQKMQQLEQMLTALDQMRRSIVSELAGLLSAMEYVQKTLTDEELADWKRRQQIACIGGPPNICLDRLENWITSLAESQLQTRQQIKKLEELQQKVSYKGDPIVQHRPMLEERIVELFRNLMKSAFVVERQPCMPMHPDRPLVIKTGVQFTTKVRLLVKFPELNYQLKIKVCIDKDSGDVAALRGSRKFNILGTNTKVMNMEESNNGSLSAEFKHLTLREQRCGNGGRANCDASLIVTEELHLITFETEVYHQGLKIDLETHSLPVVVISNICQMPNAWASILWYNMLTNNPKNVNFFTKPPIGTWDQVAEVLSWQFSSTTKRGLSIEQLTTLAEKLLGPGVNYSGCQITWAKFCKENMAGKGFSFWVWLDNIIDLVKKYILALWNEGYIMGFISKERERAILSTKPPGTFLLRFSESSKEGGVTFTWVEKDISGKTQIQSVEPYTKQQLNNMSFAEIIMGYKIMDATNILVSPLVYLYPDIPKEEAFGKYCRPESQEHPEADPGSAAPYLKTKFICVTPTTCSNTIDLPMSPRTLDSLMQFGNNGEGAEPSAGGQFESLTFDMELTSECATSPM
# Sequence of Nuclear factor erythroid 2-related factor 2 (Homo sapiens) (Q16236 whole entry, looked up): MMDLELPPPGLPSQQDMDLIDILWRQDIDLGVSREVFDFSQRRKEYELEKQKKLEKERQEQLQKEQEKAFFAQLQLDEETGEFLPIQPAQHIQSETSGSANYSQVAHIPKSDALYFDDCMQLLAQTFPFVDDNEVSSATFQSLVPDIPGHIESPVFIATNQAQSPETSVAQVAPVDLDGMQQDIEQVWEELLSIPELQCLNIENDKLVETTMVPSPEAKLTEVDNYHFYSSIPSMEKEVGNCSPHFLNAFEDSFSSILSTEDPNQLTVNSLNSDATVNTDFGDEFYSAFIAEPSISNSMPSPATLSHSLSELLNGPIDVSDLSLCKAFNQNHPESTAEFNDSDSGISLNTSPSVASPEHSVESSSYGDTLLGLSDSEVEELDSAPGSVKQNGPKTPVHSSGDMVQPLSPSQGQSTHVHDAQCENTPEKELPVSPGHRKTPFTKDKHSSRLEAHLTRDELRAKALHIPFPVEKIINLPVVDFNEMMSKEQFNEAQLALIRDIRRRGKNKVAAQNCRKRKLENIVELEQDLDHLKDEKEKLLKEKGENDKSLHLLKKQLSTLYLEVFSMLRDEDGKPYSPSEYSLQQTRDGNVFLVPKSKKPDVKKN
smiles,measurement,setting,value
COCCO,outcome,[1],inactive
same,outcome,[2],inactive
same,outcome,[3],inactive
same,outcome,[4],inactive
same,outcome,[5],inactive
same,outcome,[6],inactive
same,outcome,[7],inactive
same,outcome,[8],inactive
same,outcome,[9],inactive
same,outcome,[10],inactive
same,outcome,[11],inactive
same,outcome,[12],inactive
same,outcome,[13],inactive
same,outcome,[14],inactive
same,outcome,[15],inactive
same,outcome,[16],inactive
same,outcome,[17],inactive
same,outcome,[18],inactive
CCCCOCCOCCOCc1cc2c(cc1CCC)OCO2,outcome,[1],inactive
same,outcome,[2],inactive
same,outcome,[3],inactive
same,outcome,[4],inactive
same,outcome,[5],inactive
same,outcome,[6],inactive
same,outcome,[7],inactive
same,outcome,[8],inactive
same,AC50,[9],17.8 µM (active)
same,outcome,[10],inactive
same,AC50,[11],9.6 µM (active)
same,outcome,[12],inactive
same,outcome,[13],inactive
same,AC50,[14],8.47 µM (active)
same,AC50,[15],6.8 µM (active)
same,outcome,[16],inactive
same,outcome,[17],inactive
same,outcome,[18],inactive
CCOC(=O)c1ccc(O)cc1,outcome,[1],inactive
same,outcome,[2],inactive
same,outcome,[3],inactive
same,outcome,[4],inactive
same,outcome,[5],inactive
same,outcome,[6],inactive
same,outcome,[7],inactive
same,outcome,[8],inactive
same,outcome,[9],inactive
same,outcome,[10],inactive
same,outcome,[11],inactive
same,outcome,[12],inactive
same,outcome,[13],inactive
same,outcome,[14],inactive
same,outcome,[15],inactive
same,outcome,[16],inactive
same,outcome,[17],inactive
same,outcome,[18],inactive
CC(C)CCCCCCc1ccc(O)cc1,outcome,[1],inactive
same,outcome,[2],inactive
same,outcome,[3],inactive
same,outcome,[4],inactive
same,outcome,[5],inactive
same,outcome,[6],inactive
same,outcome,[7],inactive
same,outcome,[8],inactive
same,outcome,[9],inactive
same,outcome,[10],inactive
same,outcome,[11],inactive
same,outcome,[12],inactive
same,outcome,[13],inactive
same,outcome,[14],inactive
same,outcome,[15],inactive
same,outcome,[16],inactive
same,outcome,[17],inactive
same,outcome,[18],inactive
